# Results: PubChem BioAssay AID485364 (National Center for Advancing Translational Sciences (NCATS), 2010)
# Out of some 360,000 compounds screened, about 11,000 (3.1%) were called active. Not shown: some 4% with an inconclusive outcome. Shown is part of a subset that was picked to be rich in actives. Unmarked numbers belong to inactive results. Calls follow the shape of the dose curve; as a rule, active = well fitted inhibition curve with a large enough effect; inconclusive = small, poorly fitted or top-dose-only effect; inactive = no such curve, though single readings can be large or run the other way.
# Target: Schistosoma mansoni thioredoxin glutathione reductase (TGR) (UniProt Q962Y6)
# Assay: qHTS Assay for the Inhibitors of Schistosoma Mansoni Peroxiredoxins; also: nearly all actives have a fitted effect of over 60% in size
# Conditions: purified TGR, DTNB reduction, TNB absorbance 405 nm; series mostly up to 114 µM; activity change, negative = inhibition: at the top concentration
# Method in brief: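 Kinetic colorimetric format: TGR-catalysed, NADPH-driven DTNB reduction monitored via TNB absorbance. Enzyme dispensed at 20 nM; compound exposure 15 min at room temperature before reaction start.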
# % is scaled to controls: 0 for no effect and ±100 for the full control effect; potency is read from the fitted curve at half-maximal effect.
Structure (SMILES),"activity change, negative = inhibition",Potency
CSc1nc(=O)c2c(n1C)NC(=O)CC2c1ccccc1OC(C)C (configuration not stated),3.1%,–
CCOc1ccc(CCNC(=O)c2csc3c2CCCCC3)cc1,3.2%,–
CSc1cccc(NC(=O)CN2C(=O)CCc3cc(S(=O)(=O)N4CCCCC4)ccc32)c1,0.0354%,–
O=[N+]([O-])c1cc(S(=O)(=O)N2CCCC2)ccc1NN=C1CCCC1,-14.2%,–
CC1CCCN(CC(=O)Nc2cc(Cl)ccc2Oc2ccccc2)C1 (configuration not stated),3.98%,–
O=S(=O)(Nc1ncccn1)c1ccc(NS(=O)(=O)c2cccc(Cl)c2Cl)cc1,1.1%,–
COc1ccc(Cc2nc3ccc(C(=O)NCc4ccc(OC)cc4OC)cc3o2)cc1,-3.16%,–
N#CC1=C(N)C(C#N)(C#N)[C@H](c2ccsc2)[C@H]2COCC=C12,–,12.6 µM (active)
COc1ccc(NC(=O)CN(C)C(=O)c2n[nH]c3ccccc23)cc1,1.25%,–
CCc1cccc(NC(=O)CN(C)S(=O)(=O)c2ccc3[nH]c4c(c3c2)CCCC4)c1,-3.12%,–
CC(Nc1ccc(-c2nc(-c3ccco3)no2)cc1[N+](=O)[O-])c1ccccc1 (configuration not stated),–,31.6 µM (active)
COc1ccc(OC)c(CNC(=O)c2c3c(nc4ccccc24)C(=O)N(C2CCCCC2)C3)c1,4.02%,–
CCCN(CCC)CCCNC(=O)Cn1cc2c(n1)-c1c(oc(C(=O)N3CCCC3)c1C)CC2,-2.8%,–
Cc1nnc(N2CCCC(C(=O)NCCN(C)C)C2)c2nn(-c3ccccc3)c(C)c12 (configuration not stated),38.7%,–
Cc1cccc(C)c1NC(=O)CCCSc1nnc(-c2ccco2)n1-c1ccccc1,–,89.1 µM (active)
CCn1cc(C(=O)NCc2ccc(C)cc2)c(=O)c2cc(S(=O)(=O)N3CCc4ccccc4C3)ccc21,12.2%,–
Cc1cc(C)cc(NC(=S)NCCCN2CCOCC2)c1,-16.2%,–
CC(C)c1cc(CN2CCOCC2)cc(C(C)C)c1O,–,3.98 µM (active)
COc1cc([N+](=O)[O-])ccc1NC(=O)COC(=O)CCOc1ccc(C)cc1,–,35.5 µM (active)
CCCCN(CC)C(=O)c1c[nH]c2ccc(S(=O)(=O)Nc3cccc(OC)c3)cc2c1=O,3.28%,–
CCOC(=O)c1c(NC(=O)c2ccc(S(=O)(=O)N3CCCC(C)C3)cc2)sc2c1CCN(C(C)C)C2 (configuration not stated),-4.43%,–
Cc1ccc(/C=C/C(=O)Nc2ccc([N+](=O)[O-])c(NC(=O)/C=C/c3ccc(C)o3)c2)o1,–,22.4 µM (active)
Cc1ccc(NC(=O)CCCn2c(=O)c3cccn3c3ccccc32)cc1Cl,-2.7%,–
Cc1ccc(CN2CCC(n3nccc3NC(=O)CCCc3ccccc3)CC2)o1,-60.4%,–

Structure (SMILES),"activity change, negative = inhibition",Potency
Cc1noc2ncnc(NCc3ccccc3Cl)c12,-1.77%,–
COCC(C)n1c(C)cc(C(=O)COc2ccc(C)nc2[N+](=O)[O-])c1C (configuration not stated),59.1%,–
COc1ccc(CCNC(=O)c2cn(C)c3ccc(S(=O)(=O)N(C)C4CCCCC4)cc3c2=O)cc1OC,25.8%,–
CCn1c(O)c2ccc(C(=O)N=NC(=O)c3cccnc3)cc2c1O,–,100 µM (active)
COc1ccc(CN(Cc2ccc(OC)cc2)C(=O)c2cccs2)cc1,15.4%,–
Cc1ccc(CN2CCC(CNC(=O)c3cnn(-c4ccc(C)cc4)c3C3CCN(C(=O)OC(C)(C)C)CC3)CC2)cc1,-11.7%,–
CS(=O)(=O)c1ccc2c(c1)SC1=NC(=O)/C(=C/c3ccco3)C(=N)N12,–,20 µM (active)
COc1ccc(C(=O)c2oc3ccc(Br)cc3c2NC(C)=O)cc1,13.6%,–
CCc1nc2c(cnn2-c2ccc(C)cc2)c(=O)n1-c1ccc(C)cc1,9.53%,–
COc1cccc(CNC(=O)Cn2c(=O)c3cccn3c3ccc(F)cc32)c1OC,6.91%,–
CC(=O)c1cccc(NC(=O)c2nc(-c3ccccc3)n(-c3cccc(C)c3)n2)c1,-6.73%,–
O=C1NC(=O)N(c2ccccc2)C(=O)/C1=C/c1ccc([N+](=O)[O-])s1,–,5.62 µM (active)
COc1ccc(-c2nn3c(-c4ccc(OC)cc4)nnc3c3ccccc23)cc1,8.01%,–
Cc1ccc(N2CC(NC(=O)Cc3cccs3)CC2=O)cc1 (configuration not stated),-1.46%,–
COc1cc(C(=S)N2CCOCC2)ccc1O,6.25%,–
Oc1ccc2ccccc2c1N=Nc1nccs1,–,17.8 µM (active)
CCN(CCCNC(=O)c1cc2c(=O)n(CC)c3ccccc3c2s1)Cc1ccccc1,1.45%,–
COC(=O)c1cc(C(=O)N(Cc2ccccc2)c2ccccn2)cc([N+](=O)[O-])c1,-1.34%,–
CCCCC(CC)CNC(=O)C(=O)C1C(=O)Nc2ccccc21 (configuration not stated),1.5%,–
O=C(CCSCc1ccccc1F)N1CCN(c2ccc(Cl)cc2)CC1,1.71%,–
COc1ccc(S(=O)(=O)Nc2ccc3oc(C)c(C(C)=O)c3c2)cc1,-27.8%,–
Cc1cc(C)c2c(NC(=O)C3CC3)nn(C)c2n1,13.4%,–
COc1cccc(-c2n[nH]c3c2C(c2cccc(O)c2)N(C)C3=O)c1 (configuration not stated),-2.88%,–
